In the library only some 27% were active in any assay of this set; here they are far more common.
CYP2C9 inhib – blocks human cytochrome P450 2C9; P11712; CYP2C9 Supersomes, luciferin-H conversion, luminescence; hit rate 20% among 96,000; inhibition, % at 5 µM;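 active = blocking of liver enzyme CYP2C9 beyond about 50% at 5 µM, limit read from the data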
Target sequence (P11712 whole entry, looked up): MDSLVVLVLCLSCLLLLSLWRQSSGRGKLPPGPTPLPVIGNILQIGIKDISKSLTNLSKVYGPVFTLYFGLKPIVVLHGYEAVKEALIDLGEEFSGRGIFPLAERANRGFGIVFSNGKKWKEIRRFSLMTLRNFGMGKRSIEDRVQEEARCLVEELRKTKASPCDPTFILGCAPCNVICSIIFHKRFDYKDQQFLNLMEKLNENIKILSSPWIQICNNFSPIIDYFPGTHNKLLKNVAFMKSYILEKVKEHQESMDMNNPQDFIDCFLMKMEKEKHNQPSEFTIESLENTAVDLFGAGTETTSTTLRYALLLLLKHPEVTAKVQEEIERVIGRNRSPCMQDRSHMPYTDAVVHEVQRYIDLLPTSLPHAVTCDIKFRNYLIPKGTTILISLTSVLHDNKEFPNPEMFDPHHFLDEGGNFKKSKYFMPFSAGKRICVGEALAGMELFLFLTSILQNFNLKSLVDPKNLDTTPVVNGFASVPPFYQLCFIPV
CYP2C19 inhib – blocks human cytochrome P450 2C19. P33261. CYP2C19 Supersomes, luciferin-H EGE luminescence, 30 min. inhibition, % at 5 µM. hit rate 21% among 96,000. AID 778;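 active = CYP2C19 inhibition above a set limit at 5 µM in the primary screen, cut at about 50% in these data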
CYP2C19 activ – cytochrome P450 2C19 (human) activation; recombinant CYP2C19, luciferin-H EGE luminescence; stronger effect = higher value; 0 = fully inhibited enzyme, 1 = untreated enzyme; activation factor at 5 µM; 96,000 tested, under 10 active;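 active = activation factor of at least 2 at 5 µM in the primary screen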
CYP2C9 activ – CYP2C9 (human) activation; recombinant CYP2C9, luciferin-H conversion, luminescence; stronger effect = higher value; factor 1 = untreated enzyme, 0 = blocked; activation factor at 5 µM; hit rate 1.4% among 96,000;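 active = activation factor of 2 or more for CYP2C9 at a 5 µM dose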
EphB4 ephrin blk – blocks human EphB4 binding to ephrin-B2; P54760; EphB4 LBD / TNYL-RAW-Alexa532 peptide, fluorescence polarization; inhibition, % at 7 µM; hit rate 0.15% among 97,000; AID 720;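 active = inhibition above the screen-wide mean inhibition plus 3 SD, cut at about 15% in these data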
Large screens that a line does not name were inactive.

COc1ccc(C2=NOC(C(=O)N3CCCc4ccccc43)C2)cc1 (stereo not drawn)	CYP2C9 activ 2.2
COc1ccccc1CNC(=O)C1CCCN(S(=O)(=O)c2cnc[nH]2)C1 (stereo not drawn)	CYP2C9 inhib 90.0, CYP2C19 inhib 96.6
O=C(N/N=C/c1ccc2cccc(OCc3ccccc3)c2n1)c1ccc(Br)cc1	none
CCCC(C(=O)O)N1C(=O)/C(=C2\C(=O)N(C)c3ccccc32)SC1=S (stereo not drawn)	CYP2C9 inhib 68 (no result: EphB4 ephrin blk)
CCOC(=O)c1c(C)oc2c1c(C(c1cccnc1)N1CCOCC1)c(O)c1ccccc12 (stereo not drawn)	CYP2C9 inhib 64
CCN(CC)S(=O)(=O)c1ccc(NS(=O)(=O)c2cccc(C)c2)cc1	CYP2C9 inhib 91
O=C(NC1CCCc2ccccc21)C1CCN(C(=O)c2sccc2-n2cccc2)CC1 (stereo not drawn)	none (no result: EphB4 ephrin blk)
CCOc1ccc(CCNC(=O)C2CCC(=O)N2CCc2ccccc2)cc1OCC (stereo not drawn)	CYP2C9 inhib 68
CC1CCN(Cc2nc3c(c(=O)n(C)c(=O)n3C)n2CCCc2ccccc2)CC1	none
O=C(Nc1c2c(nn1-c1ccc(F)cc1)CS(=O)(=O)C2)C12CC3CC(CC(C3)C1)C2	none
Cc1cc(O)cc(O)c1-c1onc(C(F)(F)F)c1-c1cscn1	CYP2C19 inhib 79.8
O=C1c2cccnc2C(=O)N1c1ccccc1-c1ccccc1	CYP2C19 inhib 55.7
CCOC(=O)CSc1nnc(CSc2nc3sc4c(c3c(=O)[nH]2)CCCC4)n1-c1ccccc1	CYP2C9 inhib 69.6, CYP2C19 inhib 74.1
O=C(c1ccco1)N1CCCC(c2ccccc2)C1 (stereo not drawn)	none
CC(=O)OC(Cn1nc(C)cc1C)c1ccccc1 (stereo not drawn)	none
CCN(CC)S(=O)(=O)c1ccc(NC(=O)CN(c2cccc(C)c2)S(C)(=O)=O)cc1	none (no result: CYP2C9 inhib, CYP2C19 inhib, CYP2C19 activ, CYP2C9 activ)
CN1C(=O)C2(N=c3ccccc3=N2)c2ccccc21	CYP2C9 inhib 80
CN(C)C(=O)Cn1nc(-c2ccccc2)c2ccccc2c1=O	none
Cc1ccc(NC(=O)COc2ccc(Br)cc2CO)cc1	CYP2C9 inhib 56.4, CYP2C19 inhib 73.9
CC(C)(C)OC(=O)NCCc1nnc(SCC(N)=O)o1	none
NC(=O)c1c(NC(=O)CSc2nnc(-c3ccco3)n2-c2ccccc2)sc2c1CCC2	CYP2C9 inhib 94.4, CYP2C19 inhib 69.4 (no result: EphB4 ephrin blk)
O=C(COC(=O)c1ccccn1)NC1CCCCC1	CYP2C9 inhib 77
Cn1c(Oc2ccc3c(c2)OCO3)nc2c1c(=O)n(Cc1ccccc1)c(=O)n2C	none
CCOc1ccc(N=c2scc(-c3ccccc3)n2CCO)cc1	CYP2C19 inhib 68
CCc1ccc(N2C(=O)c3ccc4c5c(ccc(c35)C2=O)CC4)cc1	none
CCOC(=O)CN1C(=O)C(Sc2n[nH]c(-c3ccccc3)n2)CCc2ccccc21 (stereo not drawn)	CYP2C9 inhib 93, CYP2C19 inhib 89
COc1cc(OC)c(OC)cc1/C=N/N(C)c1ccccc1	CYP2C9 inhib 70
CCOc1cc(NC(=S)Nc2ccccc2)c(OCC)cc1NC(=O)c1ccccc1	none
Cc1sc2ncnc(SCC(=O)c3cccs3)c2c1C	CYP2C9 inhib 60
O=C(CNS(=O)(=O)c1ccc(Br)s1)N1CCN(c2ncccn2)CC1	CYP2C9 inhib 61.4
CCOC(=O)c1c(C)[nH]c(C(=O)CN2CC(C)OC(C)C2)c1C (stereo not drawn)	none
COC(=O)c1cc2ccc(OC)c(OC)c2c(=O)s1	CYP2C19 inhib 56.7
CC(C)OCCCn1c(=S)[nH]c2ncccc2c1=O	none
CC(C)(C)n1nc2c(c1NC(=O)c1ccc(S(=O)(=O)N3CCCC3)cc1)CSC2	none
Cc1cccc(CN2C(=O)N/C(=C/c3cc(C)n(-c4ccccn4)c3C)C2=O)c1	CYP2C9 inhib 97.5
COc1ccc(S(=O)(=O)N2c3ccccc3OCC2c2ccccc2)cc1 (stereo not drawn)	none
COc1ccc(NC(=O)CNS(=O)(=O)c2cccs2)c(OC)c1	CYP2C19 inhib 57.4
NC(=O)c1ccc(F)cc1	none (no result: CYP2C9 inhib, CYP2C19 inhib, CYP2C19 activ, CYP2C9 activ)
O=C(CCc1ccc(S(=O)(=O)N2CCOCC2)cc1)N1CCN(Cc2ccc3c(c2)OCO3)CC1	CYP2C9 inhib 77.4
CCN(CC)CCn1c(=S)[nH]c2cc3c(cc2c1=O)OCO3	none
CCCCCCCCc1nc(=S)[nH][nH]1	none (no result: CYP2C9 inhib, CYP2C19 inhib, CYP2C19 activ, CYP2C9 activ)
CN(C(=O)c1ccccc1C(=O)c1ccccc1)C1CCS(=O)(=O)C1 (stereo not drawn)	none
O=C(Nc1cccc(F)c1)C1CCCN1S(=O)(=O)c1cccc2cccnc12 (stereo not drawn)	CYP2C9 inhib 81, CYP2C19 inhib 80
COc1ccc(CNC(=O)CSc2nc(-c3ccccc3)cc(-c3cccs3)c2C#N)cc1	CYP2C9 inhib 69
Cc1cc(C)c(C#N)c(N2CCN(Cc3ccccc3)CC2)n1	CYP2C9 inhib 50.1, CYP2C19 inhib 61.5
O=C(c1cccs1)N1CCN=C1SCc1cccnc1	CYP2C19 inhib 55
O=C(COC(=O)C1COc2ccccc2O1)NC(=O)NC1CCCC1 (stereo not drawn)	none
COc1cc(C2NC(=O)NC(C)=C2C(=O)OCc2ccccc2)ccc1O (stereo not drawn)	none (no result: EphB4 ephrin blk)
O=c1cc(CO)oc(CN2CCN(c3cccc(C(F)(F)F)c3)CC2)c1O	none
CCCc1cc(=O)[nH]c(SCC(=O)CSc2nc(CCC)cc(=O)[nH]2)n1	CYP2C9 inhib 70 (no result: EphB4 ephrin blk)
CCCCN(CC)C(=O)C1CCC(=O)N(c2ccc(OC)cc2)C1c1ccc(OC)c(OC)c1 (stereo not drawn)	none (no result: CYP2C9 inhib, CYP2C19 inhib, CYP2C19 activ, CYP2C9 activ)
Cc1ccc(-c2ccc(/C=N\NC(=O)C3C(=O)NCC3c3ccccc3)o2)cc1Cl (stereo not drawn)	CYP2C9 inhib 50
O=C(NC1CCCCC1)C(Cc1ccccc1)N1C(=O)C2C3CCC(C3)C2C1=O (stereo not drawn)	none
CCN(CC)c1ccc2c(Cl)cc(=O)oc2c1	none
O=C1CC(C(=O)Nc2nccs2)C(c2ccccc2)O1 (stereo not drawn)	CYP2C9 inhib 60, CYP2C19 inhib 87 (no result: EphB4 ephrin blk)
COc1ccc(-c2nc(C#N)c(N3CC(C)OC(C)C3)o2)cc1OC (stereo not drawn)	none (no result: CYP2C9 inhib, CYP2C19 inhib, CYP2C19 activ, CYP2C9 activ)
CCCOc1ccc(C(=O)NC(C)C(=O)O)cc1 (stereo not drawn)	none
COC(=O)c1ccc(COc2ccc3c4c(c(=O)oc3c2)CCC4)o1	none
COc1cccc(CNc2ccc3c(c2)ncn3C(C)C)c1OC	CYP2C9 inhib 64, CYP2C19 inhib 86
N=c1c2c3c(sc2ncn1CCN1CCOCC1)CCCC3	none
CCn1c(SCC(=O)Nc2sc3c(c2C#N)CCCC3)nnc1-c1ccco1	CYP2C9 inhib 55.1
COC(=O)c1cc(C#N)c(Oc2ccc(F)cc2)nc1C	CYP2C19 inhib 53.6
CCn1c(CSc2nc(C)cs2)nc2cc(S(=O)(=O)N(C)C)ccc21	none
COc1ccc(C(C(=O)NC2CCCCC2)N(C(=O)c2ccco2)c2ccc(-n3cnnn3)c(C)c2)cc1 (stereo not drawn)	none (no result: CYP2C9 inhib, CYP2C19 inhib, CYP2C19 activ, CYP2C9 activ)
CC(=O)NCCn1c(SCC(=O)c2ccccc2)nc2ccccc2c1=O	CYP2C9 inhib 55, CYP2C19 inhib 71
Cc1cnc(C(=O)OCC(=O)NC23CC4CC(CC(C4)C2)C3)cn1	none
COc1ccc(-c2cc(=O)oc3c(C)c(OCc4nn[nH]n4)ccc23)cc1	CYP2C9 inhib 97.1, CYP2C19 inhib 78.7
CCN1CCN(Cc2nc3c(c(=O)[nH]c(=O)n3C)n2Cc2ccccc2Cl)CC1	none (no result: CYP2C9 inhib, CYP2C19 inhib, CYP2C19 activ, CYP2C9 activ)
Cc1ccc(C(C)C)cc1C(=O)CC1(O)C(=O)N(C)c2ccccc21 (stereo not drawn)	CYP2C9 inhib 59.2, CYP2C19 inhib 66.4
COc1ccc(Cc2c[nH]c(=O)[nH]c2=O)cc1	none
CCn1c(COc2ccccc2)nnc1SCc1ccc(C#N)cc1	none
COc1ccc(S(=O)(=O)NCCSCc2ccco2)cc1	CYP2C19 inhib 88.8

Assay outcomes deposited in PubChem by several laboratories.
